Inconclusive results are not listed. Values without a mark were called inactive. Calls of active or inactive are those of the source. Unless noted, calls follow the shape of the full dose curve.
Target: Peroxisome proliferator-activated receptor delta (Homo sapiens) (UniProt Q03181)
Sequence (Q03181 whole entry, looked up): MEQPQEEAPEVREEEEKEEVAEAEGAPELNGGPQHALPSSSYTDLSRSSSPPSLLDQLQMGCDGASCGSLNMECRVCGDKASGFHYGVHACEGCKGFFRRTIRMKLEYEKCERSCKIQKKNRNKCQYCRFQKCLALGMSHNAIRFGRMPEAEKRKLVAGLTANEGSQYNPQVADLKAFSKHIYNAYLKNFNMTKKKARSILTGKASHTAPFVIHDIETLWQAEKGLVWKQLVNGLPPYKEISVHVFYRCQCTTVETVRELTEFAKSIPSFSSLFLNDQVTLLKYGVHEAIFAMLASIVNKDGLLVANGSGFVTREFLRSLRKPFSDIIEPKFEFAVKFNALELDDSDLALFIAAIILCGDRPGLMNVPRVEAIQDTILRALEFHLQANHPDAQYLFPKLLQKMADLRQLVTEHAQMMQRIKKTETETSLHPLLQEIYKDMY
Assay: qHTS assay to identify small molecule agonists of the peroxisome proliferator-activated receptor delta (PPARd) signaling pathway (AID 743212); also: potency is read from the fitted curve at half-maximal effect
Details: HEK293H PPARd-UAS-bla, beta-lactamase FRET ratio, 17 h; series mostly up to 62.6 µM; activation: at the top concentration
Summary of the method: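 HEK293H UAS-bla reporter cells, human PPARd system; compounds delivered in DMSO after 5 h plating, then at 37 C. Beta-lactamase FRET read, 2 h RT substrate step.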
In the case of `COc1ccc(NC(=O)CC(C)=O)cc1`, the “activation” value was 2.46%.
In the case of `Cc1cccc(C)c1NC(=O)c1ccc(N)cc1`, the “activation” value was 1.2%.
In the case of `O[C@@H]([C@H](O)[C@H](O)CBr)[C@H](O)CBr`, the “activation” value was 1.02%.
For `CCCCCCCC`, the “activation” value was -1.02%.
In the case of `Cl[Si](Cl)(c1ccccc1)c1ccccc1`, the “activation” value was -2.72% [at 81.1 µM].
With `OCC(F)(F)F` the “activation” value was -0.349% [at 81.1 µM].
For `C=CCCC(=O)/C=C/C1C(C)=CCCC1(C)C` (configuration not stated), the “activation” value was 1.5%.
For `C[C@H]1NCc2cc(-c3ccc4c(=O)c(C(=O)O)cn(C5CC5)c4c3OC(F)F)ccc21`, the “activation” value was -2.2% [at 29.1 µM].
For `CCOC(=O)c1ccc(C2CCC(NC[C@H](O)COc3ccc(O)c(NS(C)(=O)=O)c3)CC2)cc1` (some centres not stated), the “activation” value was 1.07%.
In the case of `Cc1ccc(C)cc1`, the “activation” value was -4.15%.
For `CCCNCCC`, the “activation” value was 0.937% [at 81.1 µM].
In the case of `O=C(Oc1ccccc1)Oc1ccccc1`, the “activation” value was 0.625%.
In the case of `Cc1nc2n(c(=O)c1CCN1CCC(c3noc4cc(F)ccc34)CC1)CCCC2`, the “activation” value was -3.03%.
In the case of `Oc1cc(Cl)cc(Cl)c1Cl`, the “activation” value was 0.349% [at 81.1 µM].
With `Nc1ccc(NCCO)c([N+](=O)[O-])c1` the “activation” value was -3.43%.
In the case of `Clc1sc(Cl)c(Cl)c1Cl`, the “activation” value was -0.365%.
With `O=c1c(O)c(-c2ccc(O)cc2O)oc2cc(O)cc(O)c12` the “activation” value was -10.6%.
With `COc1cc2nc(N3CCN(C(=O)c4ccco4)CC3)nc(N)c2cc1OC` the “activation” value was 6.2% [at 29.1 µM].
For `CC(CO)Oc1ccccc1` (configuration not stated), the “activation” value was -2% [at 81.1 µM].
With `OC[C@@H](O)[C@@H](O)CO` the “activation” value was 0.0386%.
For `COc1cc(C)ccc1O`, the “activation” value was 2.71%.
For `CN(C)[C@@H](CCOc1cccc2ccccc12)c1ccccc1`, the “activation” value was 0.584%.
For `CC(=O)Oc1cc2c(s1)CCN(C(C(=O)C1CC1)c1ccccc1F)C2` (configuration not stated), the “activation” value was -0.0673%.
For `Cc1ccc(-c2ccccc2)cc1`, the “activation” value was 1.32%.
In the case of `FC(F)(F)c1cccc(Cl)c1`, the “activation” value was 0.184%.
With `CCCC[P+](C)(CCCC)CCCC` the “activation” value was 1.68% [at 81.1 µM].
With `COc1ccc(-c2coc3cc(O)ccc3c2=O)cc1` the “activation” value was 4.25%.
With `CC(C)(C)CC(C)(C)c1ccc(Nc2ccc(C(C)(C)CC(C)(C)C)cc2)cc1` the activation was 5.67% [at 5.95 µM].
In the case of `O=S(=O)(O)c1ccc(N=Nc2c(O)ccc3ccccc23)cc1`, the “activation” value was -6.34%.
In the case of `C=CC(C)(CCC=C(C)C)OC=O` (configuration not stated), the “activation” value was -2.08%.
With `CCCCCCCCCCOC(=O)c1ccccc1C(=O)OCCCCCCCC` the “activation” value was 0.0313%.
With `CCCC(=O)OCCc1ccccc1` the “activation” value was 1.59%.
In the case of `CCCCCCCC/C=C\CCCCCCCCN`, the “activation” value was 2.18%.
With `OC/C=C/CO` the “activation” value was 0.289%.
For `C#CC1(O)CC[C@H]2[C@@H]3CCC4=CCCC[C@@H]4[C@H]3CC[C@@]21C` (some centres not stated), the “activation” value was -6.59%.
In the case of `O=S(=O)(O)c1ccc(Nc2nc(Nc3ccc(/C=C/c4ccc(Nc5nc(Nc6ccc(S(=O)(=O)O)cc6)nc(N(CCO)CCO)n5)cc4S(=O)(=O)O)c(S(=O)(=O)O)c3)nc(N(CCO)CCO)n2)cc1`, the Potency was 33.1 µM (active).
For `Cc1c(F)c(N2CCNC(C)C2)cc2c1c(=O)c(C(=O)O)cn2C1CC1` (configuration not stated), the “activation” value was 0.253%.
With `O=C(O)c1cccc(C(F)(F)F)c1` the “activation” value was 1.19%.

System: not listed separately
Assay: qHTS assay to identify small molecule antagonists of the peroxisome proliferator-activated receptor delta (PPARd) signaling pathway - cell viability counter screen (AID 743213; active = well fitted cell-killing curve with a large enough effect in the repeat runs; also: nearly all actives have a fitted effect of over 50% in size; also: potency is read from the fitted curve at half-maximal effect)
Details: PPARd-bla HEK293H viability, CellTiter-Glo luminescence, 17 h; series mostly up to 62 µM; viability change, negative = cytotoxic: at the top concentration
Summary of the method: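 Viability counter-screen, qHTS format: PPARd-bla HEK293H, L165041 300 nM final, 17 h compound exposure at 37 C, CellTiter-Glo luminescence after 30 min RT.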
In the case of `COc1ccc(NC(=O)CC(C)=O)cc1`, the “viability change, negative = cytotoxic” value was 8.32%.
With `Cc1cccc(C)c1NC(=O)c1ccc(N)cc1` the “viability change, negative = cytotoxic” value was -14.2%.
With `CCCCCCCC` the “viability change, negative = cytotoxic” value was 1.57%.
In the case of `C=CCCC(=O)/C=C/C1C(C)=CCCC1(C)C` (configuration not stated), the “viability change, negative = cytotoxic” value was 5.39%.
With `CCCNCCC` the “viability change, negative = cytotoxic” value was 6.45% [at 80.4 µM].
For `Cc1nc2n(c(=O)c1CCN1CCC(c3noc4cc(F)ccc34)CC1)CCCC2`, the “viability change, negative = cytotoxic” value was 1.09%.
For `Oc1cc(Cl)cc(Cl)c1Cl`, the “viability change, negative = cytotoxic” value was 1.75% [at 80.4 µM].
With `Nc1ccc(NCCO)c([N+](=O)[O-])c1` the “viability change, negative = cytotoxic” value was -4.87%.
For `Clc1sc(Cl)c(Cl)c1Cl`, the “viability change, negative = cytotoxic” value was -4.31%.
With `OC[C@@H](O)[C@@H](O)CO` the “viability change, negative = cytotoxic” value was -6.86%.
For `COc1cc(C)ccc1O`, the “viability change, negative = cytotoxic” value was -1.39%.
In the case of `CC(=O)Oc1cc2c(s1)CCN(C(C(=O)C1CC1)c1ccccc1F)C2` (configuration not stated), the “viability change, negative = cytotoxic” value was 25.2%.
In the case of `Cc1ccc(-c2ccccc2)cc1`, the “viability change, negative = cytotoxic” value was -2.82%.
With `FC(F)(F)c1cccc(Cl)c1` the “viability change, negative = cytotoxic” value was 10.1%.
In the case of `CCCC[P+](C)(CCCC)CCCC`, the “viability change, negative = cytotoxic” value was -7.15% [at 80.4 µM].
In the case of `COc1ccc(-c2coc3cc(O)ccc3c2=O)cc1`, the “viability change, negative = cytotoxic” value was -8.79%.
Work on `CC(C)(C)CC(C)(C)c1ccc(Nc2ccc(C(C)(C)CC(C)(C)C)cc2)cc1` yielded a viability change, negative = cytotoxic of 2.44% [at 6.26 µM].
For `CCCCCCCCCCOC(=O)c1ccccc1C(=O)OCCCCCCCC`, the “viability change, negative = cytotoxic” value was -0.197%.
With `CCCC(=O)OCCc1ccccc1` the “viability change, negative = cytotoxic” value was -6.59%.
For `OC/C=C/CO`, the “viability change, negative = cytotoxic” value was 11.5%.
For `C#CC1(O)CC[C@H]2[C@@H]3CCC4=CCCC[C@@H]4[C@H]3CC[C@@]21C` (some centres not stated), the Potency was 26.6 µM (active).
With `O=S(=O)(O)c1ccc(Nc2nc(Nc3ccc(/C=C/c4ccc(Nc5nc(Nc6ccc(S(=O)(=O)O)cc6)nc(N(CCO)CCO)n5)cc4S(=O)(=O)O)c(S(=O)(=O)O)c3)nc(N(CCO)CCO)n2)cc1` the “viability change, negative = cytotoxic” value was -1.32%.
With `Cc1c(F)c(N2CCNC(C)C2)cc2c1c(=O)c(C(=O)O)cn2C1CC1` (configuration not stated) the “viability change, negative = cytotoxic” value was 0.644%.
For `O=C(O)c1cccc(C(F)(F)F)c1`, the “viability change, negative = cytotoxic” value was 4.4%.

Target: Peroxisome proliferator-activated receptor delta (Homo sapiens) (UniProt Q03181)
Assay: qHTS assay to identify small molecule antagonists of the peroxisome proliferator-activated receptor delta (PPARd) signaling pathway (AID 743215; active = well fitted inhibition curve with a large enough effect in the signal ratio in the repeat runs, not every such curve was filed as active; the % refers to the signal ratio;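 also: cells stimulated with agonist L165041 at 300 nM final during compound exposure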)
Details: HEK293H PPARd-UAS-bla, beta-lactamase FRET ratio, antagonist, 17 h; series mostly up to 62 µM; ratio activity, negative = inhibition: at the top concentration
Summary of the method: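 Read-out is beta-lactamase FRET fluorescence, measured 2 h after substrate addition at room temperature. Beforehand, UAS-bla HEK293H cells carrying the PPARd reporter were exposed to compounds with L165041 at 300 nM final for 17 h at 37 C.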
In the case of `OCC(F)(F)F`, the “ratio activity, negative = inhibition” value was 2.58% [at 80.4 µM].
In the case of `C[C@H]1NCc2cc(-c3ccc4c(=O)c(C(=O)O)cn(C5CC5)c4c3OC(F)F)ccc21`, the “ratio activity, negative = inhibition” value was 9.19% [at 28.9 µM].
With `O=C(Oc1ccccc1)Oc1ccccc1` the “ratio activity, negative = inhibition” value was 4.24%.
For `COc1cc2nc(N3CCN(C(=O)c4ccco4)CC3)nc(N)c2cc1OC`, the “ratio activity, negative = inhibition” value was -7.88% [at 28.9 µM].
In the case of `O=S(=O)(O)c1ccc(N=Nc2c(O)ccc3ccccc23)cc1`, the “ratio activity, negative = inhibition” value was -21.5%.

Reference: PubChem BioAssay (Tox21)
% is scaled to controls: 0 for no effect and ±100 for the full control effect.
